Results reported in PubChem BioAssay AID720708 (National Center for Advancing Translational Sciences (NCATS), 2013).
The whole screen tested about 360,000 compounds, of which about 660 (0.18%) were called active. Not shown: some 2% with an inconclusive outcome. This excerpt belongs to a sample that is enriched for actives. Unmarked numbers belong to inactive results. Calls follow the shape of the dose curve; as a rule, active = well fitted inhibition curve with a large enough effect; inconclusive = small, poorly fitted or top-dose-only effect; inactive = no such curve, though single readings can be large or run the other way.

Molecular target: Rap guanine nucleotide exchange factor 4 (Homo sapiens) (UniProt Q8WZA2)
Sequence (Q8WZA2 whole entry, looked up): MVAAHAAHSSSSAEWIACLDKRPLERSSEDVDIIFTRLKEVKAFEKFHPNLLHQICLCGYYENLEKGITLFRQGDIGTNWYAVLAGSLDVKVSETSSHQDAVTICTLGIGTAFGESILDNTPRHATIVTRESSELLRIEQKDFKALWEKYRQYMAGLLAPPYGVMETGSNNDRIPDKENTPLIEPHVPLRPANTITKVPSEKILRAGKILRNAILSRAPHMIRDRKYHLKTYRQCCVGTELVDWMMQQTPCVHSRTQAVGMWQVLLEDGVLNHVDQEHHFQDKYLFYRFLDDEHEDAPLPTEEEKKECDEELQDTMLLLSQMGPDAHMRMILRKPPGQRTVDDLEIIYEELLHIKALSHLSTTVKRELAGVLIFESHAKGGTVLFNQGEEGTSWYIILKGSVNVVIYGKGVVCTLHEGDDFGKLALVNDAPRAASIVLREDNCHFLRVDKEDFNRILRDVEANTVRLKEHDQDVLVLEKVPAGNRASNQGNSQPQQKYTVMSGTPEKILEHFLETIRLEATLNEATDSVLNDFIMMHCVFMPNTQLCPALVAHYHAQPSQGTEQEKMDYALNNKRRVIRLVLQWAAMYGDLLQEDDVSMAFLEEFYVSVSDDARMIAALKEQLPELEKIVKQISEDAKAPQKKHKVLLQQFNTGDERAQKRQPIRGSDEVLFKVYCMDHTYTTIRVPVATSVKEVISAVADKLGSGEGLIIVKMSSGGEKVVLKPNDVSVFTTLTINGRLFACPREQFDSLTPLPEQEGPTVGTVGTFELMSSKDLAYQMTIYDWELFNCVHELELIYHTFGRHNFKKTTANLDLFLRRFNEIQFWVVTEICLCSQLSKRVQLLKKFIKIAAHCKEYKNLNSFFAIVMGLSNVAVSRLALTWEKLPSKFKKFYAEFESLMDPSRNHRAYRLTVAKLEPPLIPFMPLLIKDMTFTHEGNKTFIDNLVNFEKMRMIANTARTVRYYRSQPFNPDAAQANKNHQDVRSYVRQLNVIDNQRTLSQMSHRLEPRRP
Experiment: qHTS for Antagonist of cAMP-regulated guanine nucleotide exchange factor 2 (EPAC2): primary screen; also: nearly all actives have a fitted effect of over 45% in size
Details: EPAC2 GEF exchange of Rap1B-BODIPY-GDP, fluorescence; series mostly up to 114 µM; activity, negative = inhibition: at the top concentration
Description: In multi-cellular eukaryotic organisms, the effects of cAMP are transduced by two ubiquitously-expressed intracellular cAMP receptors, the classic protein kinase A/cAMP-dependent protein kinase (PKA/cAPK) and the more recently discovered exchange protein directly activated by cAMP/cAMP-regulated guanine nucleotide exchange factor (EPAC/cAMP-GEF). Both PKA and EPAC are ubiquitously expressed in all tissues, and an increase in intracellular cAMP levels will lead to the activation of both PKA and EPAC. Therefore, careful dissections of the individual role and relative contribution of EPAC and PKA within the overall cAMP signaling in various model systems are critical for further elucidating the mechanism of cAMP signaling. To date no EPAC-specific antagonists and agonist, as well as isoform-specific agonists have been reported, and developing EPAC-specific pharmacological probes to determine the physiological functions that EPAC play in the overall cAMP-mediated signaling remains a major challenge within the research field. Furthermore, identified regulators of EPAC may lead to new mechanism-based therapeutic strategies specifically targeting the EPAC / cAMP-signaling components as EPAC has been implicated to play important roles in major human pathological conditions such as diabetes, heart disease, and cancer.
This qHTS will be used to screen the Molecular Libraries Small Molecule Repository (MLSMR) as a concentration-titration series using the NCGC unique quantitative screening (qHTS) platform to find inhibitors for EPAC2. In addition, this assay will also be used as a counterscreen for the EPAC1 qHTS. This fluorescent based assay is developed and validated for EPAC2 that measures exchange using EPAC effector Rap1 complex with BODIPY-GDP, a GDP analog with a tethered fluorophores. Inhibitors are identified by monitoring the change in fluorescence signal as the exchanged free BODIPY-GDP has a reduced fluorescence compared to Rap1-bound BODIPY-GDP. Decrease in signal (inhibition) is the desired outcome for the EPAC2 antagonist while no activity in this assay is desired for the EPAC1 antagonist counterscreen.
NIH Chemical Genomics Center [NCGC]
NIH Molecular Libraries Probe Centers Network [MLPCN]
Assay Submitter (PI): Xiaodong Cheng, The University of Texas, Medical Branch
Briefly, three uL of reagents (100 nM EPAC2, 250 nM RAP1B-BODIPY-GDP, 50 uM GDP) were dispensed into a 1536-well Greiner black solid-bottom medium binding assay plate. Controls and test compounds (23 nL) were transferred to the plate via a Kalypsys pin tool equipped with a 1536-pin array. The plates were centrifuged at 1,000 rpm for 15 seconds followed by 5 minute incubation at room temperature. The assay plates were read at 5 minute intervals for 30 minutes in the ViewLux plate reader using 480nm excitation and 540nm emission filters. The results were normalized to the agonist positive control ATA and DMSO.
% is scaled to controls: 0 for no effect and ±100 for the full control effect; potency is read from the fitted curve at half-maximal effect.

SMILES	activity, negative = inhibition [%]	Potency
COc1ccc(N(C)S(=O)(=O)c2cccc3nsnc23)cc1	-26	
Brc1ccc2c(c1)[C@H]1OCC[C@H]1[C@@H](c1cccs1)N2	-14.1	
C#CCOCCOCCOCCNc1nc(N2CCN(C(=O)[C@H](CCCCN)n3cc([C@@H](N)C(C)CC)nn3)CC2)nc(N2CCN(C(=O)[C@H](Cc3ccc(O)cc3)n3cc([C@@H](N)C(C)CC)nn3)CC2)n1 (stereo partly drawn)	8.26	
O=C(O)c1ccc(/C=C2\SC(=S)N(NC(=O)c3ccc(Br)cc3)C2=O)cc1	5.01	
CCC1Nc2ncnc(N3CCN(c4ccccc4)CC3)c2N(Cc2ccc(Cl)cc2)C1=O (stereo not drawn)	-9.37	
CCCCCNC(=O)C(c1ccc(OC)cc1)n1c(=O)c(-c2ccccc2)nc2ccccc21 (stereo not drawn)	-4.54	
COc1ccc(CNC(=O)C(=O)NCC2OCCN2C(=O)c2ccc(OC)cc2)cc1 (stereo not drawn)	-3.12	
O=C(O)c1ccccc1N=N/C(=N/Nc1cc(S(=O)(=O)O)ccc1O)c1ccccc1		50.1 µM (active)
CCC(=O)NC(Nc1cc(C)ccn1)(C(F)(F)F)C(F)(F)F	-5.15	
Cc1oc2cc(Br)c(O)c(Br)c2c1C(=O)c1ccccc1		28.2 µM (active)
CN(CC1CCCO1)S(=O)(=O)c1ccc(C(=O)Nc2ccc([N+](=O)[O-])cc2)cc1 (stereo not drawn)	-8.12	
CCOC(=O)[C@]12CCCC=C1N(CCC1=CCCCC1)C(=O)[C@H](CC(=O)N1CCN(C(=O)c3ccco3)CC1)C2	-0.87	
COC(=O)[C@]12CCCCC=C1N(CCC1=CCCCC1)C(=O)[C@H](CC(=O)N1CCSCC1)C2	9.02	
Cc1ccc(Nc2cc(C)nc3c(C)ccc([N+](=O)[O-])c23)cc1		44.7 µM (active)
CC1(C(=O)Nc2ccc3c(c2)OCCO3)CN(S(C)(=O)=O)CC(=O)N1Cc1cccc(F)c1 (stereo not drawn)	-11.3	
C#CCOCCOCCOCCNc1nc(N2CCN(C(=O)CCCCCCCCCCNC(=O)[C@H](CCCCN)n3cc(C)nn3)CC2)nc(N2CCN(C(=O)CCCCCCCCCCNC(=O)[C@H](CO)n3cc(CCCSC)nn3)CC2)n1		50.1 µM (active)
COCOCCn1cc(CN2CCS(=O)(=O)N(Cc3ccc(-c4cccc(N(C)C)c4)cc3)C(CC(C)C)C2=O)nn1 (stereo not drawn)	-4.15	
C[C@H](CO)N1C[C@H](C)[C@@H](CN(C)C(=O)c2cnccn2)Oc2ncc(Br)cc2C1=O	6.89	
N#CC(C(N)=O)=C1CCC2(CC1)OCCCCO2	-0.483	
CSc1ncccc1C(=O)OCc1ccc(Br)cc1	-18.6	
Cc1cc(NC(=O)CN2CCC(O)(c3cccc(F)c3)CC2)no1	-3.78	
CCOCCCNC(=O)C(NC(=O)Cc1c[nH]c2ccccc12)c1ccc(OC)cc1 (stereo not drawn)		inactive

SMILES	activity, negative = inhibition [%]	Potency
CC(C)C[C@H]1CN([C@@H](CC(C)C)CN2CCC[C@@H]2CN2C(=O)C(=O)NC[C@@H]2Cc2ccccc2)C(=O)C(=O)N1CCc1ccccc1	-25.2	
C=C1C(=O)OC2C1CCC(C)=CCCC1(C)OC21 (stereo not drawn)	5.97	
Cc1ccc(Cl)cc1N1CCN(C(=O)c2cccc3c(=O)c(C)c(-c4ccccc4)oc23)CC1		12.6 µM (active)
O=C(Nc1ccccc1-c1nnn(CC(=O)N2CCCc3ccccc32)n1)c1cccc(Cl)c1	-0.482	
CC(C)c1ccc(NC(=O)CCN2C(=O)c3ccc([N+](=O)[O-])cc3C2=O)cc1	4.46	
COc1cc(C(=O)NC2CCN(C)CC2)ccc1Nc1ncc2c(n1)N(C1CCC(O)CC1)CCC(=O)N2C (stereo not drawn)	5.33	
COc1ccc(NC(=O)C(C)N2c3cccc4cccc(c34)S2(=O)=O)c(OC)c1 (stereo not drawn)	-3.13	
CC1(C(=O)NCc2ccco2)Cc2c(-c3ccc4c(c3)OCO4)ccnc2O1 (stereo not drawn)	-0.756	
COc1ccc(/C=C2\SC(=N)N(c3ccc(F)cc3)C2=O)cc1	0.0047	
Cc1ccc(C(C(=O)NC2CCCCC2)N(C(=O)c2csnn2)C2CC2)o1 (stereo not drawn)	-3.05	
C=C1C2C[C@H](O)C(C)(C)[C@@]2(O)[C@H](O)C[C@]23C[C@@](C)(O)[C@H](CC[C@H]12)[C@H]3O (stereo partly drawn)	-2.34	
COc1ccc(OCCCC(=O)Nc2cccc(S(=O)(=O)N3CCCCCC3)c2)cc1	-11.7	
O=C(CSc1n[nH]c(-c2cccs2)n1)N1CCCCC1	6.58	
COCc1cccc(-c2csc(C(O)c3ccc(F)cc3)n2)c1 (stereo not drawn)	-6.83	
CCN1CCCC1CNC(=O)c1ccc2c(c1)NC(=O)/C(=C\c1ccccc1F)S2 (stereo not drawn)	11.4	
COc1ccc(-c2cn[nH]c2-c2ccc(OC)cc2)cc1	-25.6	
C#CCOCCOCCOCCNc1nc(N2CCN(C(=O)C([C@@H](C)O)n3cc([C@@H](N)CCCCN)nn3)CC2)nc(N2CCN(C(=O)[C@H](CCCCN)n3cc(CN)nn3)CC2)n1 (stereo partly drawn)	-4.66	
COC(=O)c1ccc2nc(-c3cccc(Br)c3)c(Cc3ccc(OC)cc3C)n2c1	-6.84	
O=C(NCCCn1ccnc1)/C(=C\c1ccccc1F)NC(=O)c1ccccc1	-3.25	
COc1ccc(NC(=O)CNC(=O)Cn2ccc3ccccc3c2=O)c(OC)c1	3.29	
CCC1CCCCN1CCNS(=O)(=O)c1ccc2c(c1)CCN2C(C)=O (stereo not drawn)	-1.86	
